The whole screen tested about 53,000 sequences, of which about 3,700 (7%) were called active.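 How the source made its calls: active means gene knockdowns whose robust z-score for IL-1 alpha signal is at least 2 or at most -2, so actives lie on both sides; inactive means the rest.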 The sample as a whole holds a higher share of actives than the screen did.

The assay in a line: Components of the Cytosolic LPS Sensing Pathway: Gene Identification via Genome-wide siRNA Screen.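 Further: robust z of the log signal after scaling to non-targeting control siRNA wells of the plate.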 The note with it: RAW264.7 macrophages, IL-1a HTRF, actives lie on both sides, screened at 100 nM (by protocol), cells primed 5 h with Pam3CSK4 first. Summed up: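 Using IL-1a HTRF as read-out, the screen measured release from RAW264.7 cells after 48h siRNA knockdown (100 nM), 5 h Pam3CSK4 priming and 24 h cytosolic LipidA. Values were expressed relative to negative-control wells as robust z-scores.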
A general note: In TR-FRET formats the signal depends on donor and acceptor labels being close together.
Regarding GCUCAUGUCAGGAGAGAGUTT against Ocel1, the z-score is -2.41 (active).

Regarding GGCAAAUCAUUGAUCAGAATT against Mtrf1, the z-score was -0.214 (inactive).

For the sequence GCCCAUGUUUGUGAGGGUUTT against Fem1al, the z-score is -0.0893 (inactive).

Turning to GCCUACAAUCGAGACAGUUTT against Sgca, the z-score was 1.15 (inactive).

For the sequence GGAAAACACACUUUUCUUUTT against Thap2, the z-score is -0.119 (inactive).

In the case of CGGAGUUGGGAUUUACCAGTT against Pdia5, the z-score was -0.594 (inactive).

For CCUAACCACUACCUUAUACTT against H2-DMa, the z-score is 2.43 (active).

Consider GGAAUAUCUGAUAUCAGUATT against Mdga2, for which the z-score is 0.0727 (inactive).

With GGACGGUCUUGCCUUCUUCTT against Fam222a, the z-score was 0.901 (inactive).

For GGUGAUAAAGUCAUUCCACTT against Adh1, the z-score was 0.759 (inactive).

Consider GGAUAGAAAAUCUGUGUUUTT against Trim60, for which the z-score was -0.401 (inactive).

As for CGGAGAGGAUUUCAUCGAATT against Azgp1, the z-score is 0.0877 (inactive).

In the case of GGCAAUGAUGAGACCUAGUTT against Mybbp1a, the z-score is 0.0956 (inactive).

With GCUAUCUAGAGCCAAGAGCTT against Bahcc1, the z-score is 2.27 (active).

With GGACAACUCAGAUUGGACUTT against Adprhl2, the z-score is -1.22 (inactive).

As for CCAAGGGUUAAGUCUUCAUTT against Zranb1, the z-score is 0.738 (inactive).

As to GCCCUUAUGGACGAAAUUUTT against Ang2, the z-score was 0.0523 (inactive).

Take CGCCCAUGUACAGAUUUGUTT against Olfr429: the z-score is -2.33 (active).

With GGUGGUCUACUUAGGUUUATT against Sc5d, the z-score is 0.63 (inactive).

For GGAGAUCCUGGAAGACUUCTT against Ocstamp, the z-score was 2.18 (active).

As for GGGACUUCAGACAGUUAUCTT against Ess2, the z-score is 1.69 (inactive).

CCCACAUUGCUUACCUUUCTT against Zfp523: the z-score is -0.762 (inactive).

On to GGGCAACUUUGAGUUCGAATT against Dok2, for which the z-score is 0.294 (inactive).

Regarding CGACCUGUGGGAAGAUAUUTT against Apoa5, the z-score is -0.992 (inactive).

With CCAAGCAUAUGUGGUUGUUTT against Gpbp1l1, the z-score is -2.01 (active).

As for CUUACGAUACAUAAGAGAATT against Zfp457, the z-score was 0.364 (inactive).

For the sequence CCCUUGCUAGUCCUUCUAUTT against Bora, the z-score is -0.65 (inactive).

Consider GGUGGCCAAACAGGAAAAGTT against Fau, for which the z-score is 0.91 (inactive).

Consider GCAACGACUCUAAUGACUUTT against Slc38a1, for which the z-score is -0.515 (inactive).

With GGACUAAAUAGGUUUACCATT against Alx1, the z-score was 1.26 (inactive).

In the case of GGAUGUUGGUACUUUUUGATT against Pwp1, the z-score was -0.254 (inactive).

For the sequence CGAAGUGGUCAAGUUCUCUTT against Fbxo17, the z-score is -2.09 (active).

As to CCAUUGGUUUUGAGGAUAUTT against Pomp, the z-score is -1.18 (inactive).

GCUACAACCUUGAGAAACUTT against Duoxa2: the z-score was 0.706 (inactive).

GGUGUGUUACUGAUGAUUCTT against Olfr669: the z-score is -0.37 (inactive).

Consider CCCACUAAAAUCCUAUCUCTT against Ggta1, for which the z-score was -2.57 (active).

Turning to GGUGCACAGAUGUCUUACCTT against Sec24d, the z-score was -0.945 (inactive).

GCCAGUGGAUGUUCAGAAUTT against Ccdc73: the z-score is 0.019 (inactive).

In the case of GCGAAAGCAGCUGUCGGAATT against Nkx3-1, the z-score was 0.324 (inactive).

Consider GGAGCAUGUAGAGGUUUACTT against Txnrd2, for which the z-score was 2.44 (active).

GGCAGAUGAUGGUCCAUGCTT against Tfpi: the z-score is -1.63 (inactive).

Turning to GGAUUGUCAGAGAAAGAGATT against Syt3, the z-score was -0.751 (inactive).

Consider GGAAAGACAAAGAACUCUATT against Ssu72, for which the z-score was -0.535 (inactive).

For the sequence CGGCACCUAUGAGUCUUACTT against Cyp4x1, the z-score is 2.13 (active).

Turning to GGAUGUAAAGAGGAAUCUCTT against Abca16, the z-score was -0.748 (inactive).

As for GGCGACAGCGUAAAAGUACTT against Lyst, the z-score is -0.347 (inactive).

Consider GGGCUUAAGGAAUAAACCATT against Phtf2, for which the z-score is -0.317 (inactive).

As to GGACAUCUACACCAUUUGGTT against Mplkip, the z-score was -2.11 (active).

In the case of CGGCUCUUCAAUAGAGCCUTT against Olfr123, the z-score was -0.265 (inactive).

As to GGAACUCAUGUGAAGCUCCTT against Ssu72, the z-score was -0.544 (inactive).

As for UGGUUGUAUUAUUCUGUUGTT against Defb38, the z-score is 0.188 (inactive).

With GGUGAUUACUCUUAUGUGATT against Slc7a8, the z-score was -0.663 (inactive).

On to GCGACUUAGAAAAGAACAGTT against Ccdc58, for which the z-score is 1.91 (inactive).

Turning to GGUGCAAUCAAAUGGAAUUTT against Nrf1, the z-score was 3.75 (active).

Consider GGAAUAAUUGGUGUUAAAGTT against Hnrnpk, for which the z-score was 0.346 (inactive).

In the case of GGGAAUGACAGAAAUAUAATT against Golm1, the z-score was 0.923 (inactive).

Consider GGAUCAUCACUACUACAAUTT against 4932415M13Rik, for which the z-score was 2.37 (active).

GGAAAGAAGGUGAACAACATT against Phax: the z-score is 1.96 (inactive).

Take GGGAGCUAAGAAGAUUCAUTT against Mul1: the z-score was 0.89 (inactive).

In the case of GGGCACCUUAUACCAUAGATT against Bfar, the z-score was 0.345 (inactive).

On to GGGCAAAGACAGUAUUCAATT against B530045E10Rik, for which the z-score is 0.4 (inactive).

Take GGUAGUUAACACAAAAUUGTT against 4932438H23Rik: the z-score is 0.334 (inactive).

Take GGAGUACAUGGUGAUGUUGTT against Prss43: the z-score was -2.6 (active).

As for CCAUUCAGUCGAUUACAUUTT against Chd9, the z-score was 0.204 (inactive).

As to GGAACCAGAGGACAAAGACTT against Ccdc96, the z-score was -2.43 (active).

GCGGGAGAGCUAUGAAACATT against Mrps21: the z-score was -0.0502 (inactive).

As for GGAAUGUCGAAGAAAAUGCTT against Adam15, the z-score was -0.197 (inactive).

For CCAAUGCAAUGUUAGCUUUTT against Tas1r3, the z-score was 0.898 (inactive).

Take GGAUGGGAAGGUGAUUGUCTT against Gnb5: the z-score is 1 (inactive).
